Hits are enriched below; roughly 8.1% of the tested compounds scored in any of these assays.
MCF10A rereplic – A quantitative high throughput screen for small molecules that induce DNA re-replication in MCF 10a normal breast cells. MCF 10A DNA re-replication, Hoechst nuclear intensity, 48 h. Potency, µM (series often up to 46.1 µM), hits mostly activators. 2.9% of 350,000 active. AID 624296, 2012; further: nearly all actives have a fitted effect of over 50% in size
ELG1 DNA repair – qHTS screen for small molecules that inhibit ELG1-dependent DNA repair in human embryonic kidney (HEK293T) cells expressing luciferase-tagged ELG1; 2.3% of 330,000 active; HEK293T ELG1-luciferase reporter, luminescence, 16 h; DNA damage induced by 5-fluorouridine; AID 504467, 2011; Potency, µM (doses to about 46.1 µM), actives largely listed as inhibitors; further: nearly all actives have a fitted effect of over 55% in size
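Overnight (16 hr) co-exposure of 2,000 cells/well to 5-fluorouridine and compound at 37 °C preceded detection. Luciferase was quantified via ONE-Glo luminescence; loss of signal denotes inhibition.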
KB-V1 MDR tox – qHTS assay for MDR1-selective chemotherapeutics: Primary screen using the drug-selected MDR subline cells KB-V1; AID 1347076, 2019; Potency, µM (titrated, usually from 46.1 µM), actives largely listed as cytotoxic; KB-V1 MDR cells viability, CellTiter-Glo, 72 h; 3.4% of 400,000 active; further: nearly all actives have a fitted effect of over 60% in size
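Following 72 h at 37 degrees C with compound, KB-V1 cell viability was read by CellTiter-Glo luminescence, medium being phenol-red-free DMEM plus 10% FBS; concentration-response parameters came from normalized, curve-fitted qHTS data.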
SW480 rerep – A quantitative high throughput screen for small molecules that induce DNA re-replication in SW480 colon adenocarcinoma cells; Potency, µM (series often up to 46.1 µM), usual class: activators; SW480 DNA re-replication, Hoechst DNA content imaging, 48 h; 1.8% of 340,000 active; further: nearly all actives have a fitted effect of over 55% in size
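Treated cells incubate 48 hr (37 C, 5% CO2), are stained 40 min with Hoechst, and nuclear fluorescence is enumerated; a rise in nuclei with high DNA signal marks re-replication.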
KB-3-1 cytotox – qHTS assay for MDR1-selective chemotherapeutics: Primary screen using the parental adenocarcinoma cell KB-3-1; 1.4% of 400,000 active; KB-3-1 viability, CellTiter-Glo ATP luminescence, 72 h; Potency, µM (top dose mostly 46.1 µM), most hits filed as cytotoxic; further: nearly all actives have a fitted effect of over 60% in size
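Here the drug-naive KB-3-1 line serves as comparator for MDR sub-line selectivity; cells received compound titrations, 72 h at 37 °C, then CellTiter-Glo readout.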
Numbers stand for hits; - = inactive; ? = inconclusive; . = no result given; [ ] = remark or other dose. The call rests on the fitted dose curve; in most records, active means well fitted curve in the direction sought with a large enough effect; inconclusive means small, poorly fitted or top-dose-only effect, or another doubt; inactive means no such curve, though single readings can be large; an effect the other way counts as inactive or inconclusive.

SMILES | MCF10A rereplic | ELG1 DNA repair | KB-V1 MDR tox | SW480 rerep | KB-3-1 cytotox
COC(=O)c1cn(NC(=O)Cc2ccc(Cl)cc2)c(=O)c2ccccc12 | ? | - | 20.6µM | - | -
COc1ccc(Cl)cc1NC(=O)N1CCN(c2ccccc2OC)CC1 | - | - | - | - | -
Cc1ccccc1S(=O)(=O)NC(=O)C1(C)CCN1C(=O)c1ccccc1CCc1ccccc1 (stereo not given) | . | . | - | . | -
COC1OC(CO)C(OC2OC(C(=O)O)C(OC3OC(COS(=O)(=O)O)C(OC4OC(C(=O)O)C(OC5OC(CO)C(OC6OC(C(=O)O)C(OC7OC(COS(=O)(=O)O)C(OC8OC(C(=O)O)=C[C@H](O)C8OS(=O)(=O)O)C(O)C7NC(C)=O)[C@@H](O)C6O)C(O)C5NC(C)=O)[C@@H](O)C4O)C(O)C3NC(C)=O)[C@@H](O)C2O)C(O)C1NC(C)=O (stereo not given in full) | - | . | . | - | .
Cn1c(CS(=O)Cc2c(Cl)cccc2Cl)nnc1SCc1ccc(Cl)cc1 (stereo not given) | - | ? | 5.2µM | - | -
COc1ccc(-c2cn3nc(SCC(=O)Nc4cc(C)cc(C)c4)ccc3n2)cc1 | . | . | - | . | -
CC(=O)c1c(C)n(-c2ccc(C)cc2)c2ccc(OC(=O)COc3ccccc3)cc12 | . | . | ? | . | -
Cc1ccc2nc(SCC(=O)N3CCC(C)CC3)nc(=O)n2c1 | - | - | 18µM | - | -
COc1ccc(NC(C)=O)cc1S(=O)(=O)NCc1ccc2c(c1)OCO2 | . | . | - | . | -
CC(=O)c1cccc(S(=O)(=O)N2CCN(CCOc3ccccc3)CC2)c1 | - | ? | - | - | -
Cc1cccc2cc(CN(Cc3cccs3)C(=S)NCC3CCCO3)c(=O)[nH]c12 (stereo not given) | ? | 16µM | - | ? | -
CCOc1ccccc1N(CC)C(=O)c1nn(C)c2c1CSc1ccccc1-2 | ? | 9.2µM | - | - | -
CCc1ccc(OC(C)C(=O)Nc2c(C(=O)c3ccccc3)oc3ccccc23)cc1 (stereo not given) | . | . | ? | . | -
COc1ccc(-c2noc(CC(=O)N(C)c3cc(Cl)c(OC)cc3OC)n2)cc1 | . | . | - | . | -
CCn1nc(NC(=O)c2ccncc2)c2cc3cccc(C)c3nc21 | - | - | - | - | -
CCCCCCc1cc2cc(-c3nnc(-c4cc(OC)c(OC)c(OC)c4)o3)c(=O)oc2cc1O | 0.517µM | ? | ? | 8.2µM | ?
COc1ccc(-n2c(SCCC#N)nnc2-c2cc(Cl)ccc2OC)cc1Cl | 16µM | - | ? | ? | ?
COc1ccc(CC(=O)Nc2nn(C)c3nc4c(C)cccc4cc23)cc1 | 3.3µM | - | - | ? | -
COc1ccc(NC2=Nc3ccccc3N3C2=Nc2c(c(C)nn2-c2ccc(C)cc2)C3c2cccnc2)cc1 (stereo not given) | 4.61µM | - | ? | 2.91µM | -
CC(C)CN(CC(C)C)C(=S)Nc1ccc(Cl)cc1 | 18µM | - | - | - | -
COc1ccc(CNC(=O)COC(=O)c2n[nH]c3ccccc23)cc1OC | ? | 16µM | - | - | -
CCOC(=O)c1c(C)n(CCO)c2ccc(O)cc12 | - | . | - | - | -
CC(=O)NC(c1ccc(C(C)C)cc1)c1ccc2cccnc2c1O (stereo not given) | ? | ? | ? | 0.82µM | 0.65µM
CC(=O)Nc1cccc(-c2ccnc3c2CC(C)(C(=O)Nc2cccc(NS(C)(=O)=O)c2)O3)c1 (stereo not given) | . | . | - | . | -
Cc1nc(CC(=O)NNS(=O)(=O)c2cccc(Cl)c2Cl)cs1 | - | - | - | - | -
COC(=O)c1ccc(CSc2nc3c(c(=O)[nH]2)CCC3)cc1 | . | . | - | . | -
CCSc1oc(-c2ccco2)nc1S(=O)(=O)c1ccc(F)cc1 | - | - | 16µM | - | -
CCN1C(=O)C(=O)c2cc(C)ccc21 | ? | ? | - | ? | ?
CC(C)CNC(=O)c1cc([N+](=O)[O-])ccc1N1CCOCC1 | - | - | - | - | -
COc1cc2ccccc2cc1C(=O)N1CCCC(C(F)(F)F)C1 (stereo not given) | - | - | 15µM | - | -
